Reference: PubChem BioAssay (EPA / NIEHS)
Active and inactive are the calls of the source. How the source made its calls: active means hit-call score of the fitted dose curve at least 0.9, where 1 is the maximum; inactive means score below 0.9.

Test: ATG_Ets_CIS: Attagene CIS-FACTORIAL HepG2 Assay for human Erythroblast Transformation Specific (ETS) (AID 2282941)
Conditions: HepG2 ETS cis-reporter transcription, actives raise or lower the signal
Protocol: ATG_CIS is a cell-based, multiplexed-readout assay that uses HepG2, a human liver cell line, with measurements taken at 24 hours after chemical dosing in a 24-well plate.ATG_Ets_CIS is one of 52 assay component(s) measured or calculated from the ATG_CIS assay. It is designed to make measurements of mRNA induction, a form of inducible reporter, as detected with fluorescence intensity signals by Reverse transcription polymerase chain reaction (RT-PCR) and Capillary electrophoresis technology.Data from the assay component ATG_Ets_CIS was analyzed into 1 assay endpoint. This assay endpoint, ATG_Ets_CIS, was analyzed with bidirectional fitting relative to DMSO as the negative control and baseline of activity. Using a type of inducible reporter, measures of mRNA for gain or loss-of-signal activity can be used to understand the reporter gene at the transcription factor-level as they relate to the gene ETS1. Furthermore, this assay endpoint can be referred to as a primary readout, because this assay has produced multiple assay endpoints where this one serves a reporter gene function. To generalize the intended target to other relatable targets, this assay endpoint is annotated to the dna binding intended target family, where the subfamily is winged helix-turn-helix.
Human liver HepG2 cells are transiently transfected with multiple reporter transcription units (MRTUs) in 6-well plates using FuGene 6 reagent (Roche; 3 ml FuGene/1 mg DNA). The MRTU constructs are regulated by a cis-regulating element (promoter). […] A major difference between the CIS and TRANS system is that in CIS activities of endogenous TFs are measured, whereas the TRANS assay evaluates changes in activities of exogenous, chimeric NR-Gal4 proteins. […] At the end of 24 hour incubation, total RNA was isolated using TriZol reagent (Invitrogen). The isolated RNA is then reverse-transcribed using oligo(dT) primer and Mo-MLV reverse transcriptase (Invitrogen) with DNAse I (Ambion) treatment for 30 min. The one-tenth of the produced cDNA was amplified by PCR using Taq DNA polymerase (Invitrogen) and two reporter sequence-specific primers. The PCR products were fluorescently labeled by primer extension with 6-arboxyfluorescein (6-FAM) 5'-labeled reporter sequence-specific primer (2 min at 95 C, 20 s at 68 C and 10 min at 72 C) and these products were digested with 5U of HpaI (New England Biolabs) for 2h at 37 C. The fragments were purified using Qiaquick PCR columns (Qiagen), analyzed on an ABI 3130xL genetic analyzer (Applied Biosystems) with peak positions identified by using a set of X-rhodamine (ROX)-labeled MapMarker1000 molecular weight standards (BioVentures). The raw capillary electrophoresis data was processed using Attagraph software (Attagene).

Structure (SMILES)	outcome	AC50
O=S(=O)(OCC(F)(F)F)C(F)(F)C(F)(F)C(F)(F)C(F)(F)F	inactive	
Nc1cc([N+](=O)[O-])cc(Cl)c1O	inactive	
F[Si-2](F)(F)(F)(F)F	inactive	
Cc1ccc2c(c1)OCC(=O)CO2	inactive	
CCCCCCCC/C=C\CCCCCCCC(=O)OCC(O)CO (stereo not given)	inactive	
O=S(=O)(O)c1ccc(Cl)cc1	inactive	
Cc1ccc(O)c(-n2nc3ccccc3n2)c1	inactive	
COCCC(=O)OC	inactive	
CCN(CC)c1ccc(C=O)cc1		26 µM (active)
CNS(=O)(=O)C(F)(F)C(F)(F)C(F)(F)C(F)(F)C(F)(F)C(F)(F)C(F)(F)C(F)(F)F	inactive	
O=C1c2c(O)ccc(Nc3ccc(CCO)cc3)c2C(=O)c2c([N+](=O)[O-])ccc(O)c21	inactive	
OCCCC(F)(F)C(F)(F)C(F)(F)C(F)(F)C(F)(F)C(F)(F)C(F)(F)C(F)(F)F	inactive	
FC(F)(F)C(F)(F)C(F)(F)CC1CO1 (stereo not given)	inactive	
O=C1c2ccccc2C(=O)c2c(Cl)cccc21	inactive	
CCc1ccc(C)nc1	inactive	
CC1=CC2C3C=CC(C3)C2C1C (stereo not given)	inactive	
CCN(CC)c1ccc(N=Nc2ccccc2)cc1	inactive	
CC(C)C(=O)OCc1ccccc1	inactive	
O=C(Cl)C(F)(F)C(F)(F)C(F)(F)C(F)(F)C(F)(F)C(F)(F)C(F)(F)F	inactive	
NCC(F)(F)C(F)(F)C(F)(F)C(F)(F)C(F)(F)C(F)(F)C(F)(F)C(F)(F)F	inactive	

Structure (SMILES)	outcome	AC50
CCOCN(C(=O)CS(=O)(=O)O)c1c(C)cccc1CC	inactive	
FC(F)(F)C(F)(F)C(F)(F)C(F)(F)C(F)(F)C(F)(F)C(F)(F)CCI	inactive	
CC(C)(C)c1cc(Cc2cc(C(C)(C)C)c(O)c(C(C)(C)C)c2)cc(C(C)(C)C)c1O	inactive	
COC(=O)c1ccc(C=O)cc1	inactive	
Cc1cc(O)c(C(C)(C)C)cc1C(C)(C)C	inactive	
CCN(CC)c1ccc2c(c1)Oc1cc(N(CC)CC)ccc1C21OC(=O)c2ccccc21	inactive	
NC(=O)C(F)(F)C(F)(F)C(F)(F)F	inactive	
CC1=CCC2C(=O)OC(=O)C2C1 (stereo not given)	inactive	
CCOCOCC	inactive	
Cc1cccc(C)n1	inactive	
C=C(C)C(=O)OCC(F)(F)C(F)(F)C(F)(F)C(F)F	inactive	
CN(C(=O)C(F)(F)C(F)(F)C(F)(F)F)[Si](C)(C)C	inactive	
CCCCCCCCCCCCC[N+](C)(C)Cc1ccccc1	inactive	
NS(=O)(=O)C(F)(F)C(F)(F)C(F)(F)C(F)(F)C(F)(F)C(F)(F)F	inactive	
CCCCCCCCCCCC(=O)Cl	inactive	
CCCCCCCCCCCCCCCCC	inactive	
CCN(CC)c1ccc(C=O)c(O)c1	inactive	
CCCC(=O)OCC(COC(=O)CCC)OC(=O)CCC	inactive	
C=C(C)CCCC	inactive	
CC(O)C#CC(C)O (stereo not given)	inactive	
